Assay outcomes from PubChem.
HT1080 IDH1KD tx: qHTS for induction of synthetic lethality in tumor cells producing 2HG: qHTS for the HT-1080-IDH1KD cell line; HT-1080 IDH1 knockdown viability, ATP luminescence, 48 h; Potency, µM (doses to about 46.1 µM), inactives show at the top dose activity, negative = toxicity, most hits filed as cytotoxic; 360,000 compounds, 2% hits; AID 686971, 2013;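 also: potency is read from the fitted curve at half-maximal effect; 0% = DMSO wells and -100% = cell-free medium wells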
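% activity derives from luminescence (CellTiter-Glo), normalised to DMSO and no-cell wells. HT-1080-IDH1KD cells, 750/well, had 48 h compound exposure at 37 °C.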
DT40 TDP1 no CPT: qHTS for Inhibitors of human tyrosyl-DNA phosphodiesterase 1 (TDP1): qHTS in cells in absence of CPT | DT40 Tdp1-/- hTDP1 cells, no CPT, ATP luminescence, 48 h | Potency, µM (series often up to 46.2 µM), for the others: top-dose activity change, negative = growth inhibition, most hits filed as inhibitors | AID 686978, 2013 | 420,000 compounds, 15% hits; also: potency is read from the fitted curve at half-maximal effect; nearly all actives have a fitted effect of over 55% in size
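Growth of hTDP1-complemented DT40 Tdp1-knockout cells is measured by ATP luminescence after at least 48 hr compound exposure at 37 °C, with DMSO substituting for the 20 nM CPT used in the parallel screen.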
ALOX12 inh: Primary qHTS assay for inhibitors of human arachidonate 12S-lipoxygenase (ALOX12): Round 2; Polyunsaturated fatty acid lipoxygenase ALOX12 (Homo sapiens), P18054; purified 12hLO, xylenol orange hydroperoxide absorbance; Potency, µM (titrated, usually from 108 µM), for the others: top-dose activity change, negative = inhibition, actives largely listed as inhibitors; 580,000 compounds, 1.1% hits; also: potency is read from the fitted curve at half-maximal effect
Target sequence (P18054 whole entry, looked up): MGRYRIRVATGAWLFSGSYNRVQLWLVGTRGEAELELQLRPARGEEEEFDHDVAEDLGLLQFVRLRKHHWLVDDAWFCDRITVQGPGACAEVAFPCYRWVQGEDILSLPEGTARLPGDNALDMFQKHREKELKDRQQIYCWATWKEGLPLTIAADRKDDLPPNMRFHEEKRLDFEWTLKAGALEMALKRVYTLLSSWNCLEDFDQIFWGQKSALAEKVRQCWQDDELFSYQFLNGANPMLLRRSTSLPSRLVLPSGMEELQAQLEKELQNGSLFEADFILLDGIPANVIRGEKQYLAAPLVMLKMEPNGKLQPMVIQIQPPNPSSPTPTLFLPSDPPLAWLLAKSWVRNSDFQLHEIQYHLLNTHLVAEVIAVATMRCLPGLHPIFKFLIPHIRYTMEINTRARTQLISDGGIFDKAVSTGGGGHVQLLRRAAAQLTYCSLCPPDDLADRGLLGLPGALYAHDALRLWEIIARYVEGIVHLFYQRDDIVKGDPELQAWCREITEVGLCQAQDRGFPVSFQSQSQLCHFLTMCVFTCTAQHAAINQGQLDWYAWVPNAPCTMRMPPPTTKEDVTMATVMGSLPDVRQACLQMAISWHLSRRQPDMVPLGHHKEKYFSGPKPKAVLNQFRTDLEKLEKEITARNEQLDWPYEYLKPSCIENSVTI
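Purified human 12hLO (150 nM final) in 25 mM Hepes, 0.01% Triton X-100, pH 7.0 was preincubated 15 min at room temperature with compound. Then 40 uM arachidonic acid was added, 30 min. Hydroperoxide was read by Fe-XO absorbance ratio 573/405 nm.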
DT40 TDP1 CPT: qHTS for Inhibitors of human tyrosyl-DNA phosphodiesterase 1 (TDP1): qHTS in cells in presence of CPT; chicken DT40 Tdp1-/-;hTDP1 cells + 20 nM CPT, ATP luminescence, 48 h; Potency, µM (doses to about 46.2 µM), without a hit: at the top dose activity change, negative = growth inhibition, usual class: inhibitors; 420,000 compounds, 12% hits; also: potency is read from the fitted curve at half-maximal effect; nearly all actives have a fitted effect of over 55% in size
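Cell growth measured by CellTiter-Glo luminescence after a minimum 48 h, 37 C compound exposure with 20 nM CPT in Tdp1-knockout DT40 cells stably expressing hTDP1, seeded 400/well; qHTS titration format.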
HT1080-NT tox: qHTS for induction of synthetic lethality in tumor cells producing 2HG: qHTS for the HT-1080-NT fibrosarcoma cell line; 360,000 compounds, 1.6% hits; HT-1080-NT fibrosarcoma viability, CellTiter-Glo ATP luminescence, 48 h; Potency, µM (doses to about 46.1 µM), for the others: at the highest dose activity, negative = less viability, usual class: cytotoxic;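 also: NT is the 2HG producing partner of a matched IDH1 knockdown line; potency is read from the fitted curve at half-maximal effect; 0% = DMSO-treated cells and -100% = media-only wells without cells; nearly all actives have a fitted effect of over 55% in size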
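Read-out is CellTiter-Glo luminescence after 10 minutes at room temperature, following 48 hours' compound treatment of HT-1080-NT cells (750 cells/well, RPMI, 5% FBS, 37 degrees C).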
IL1B secr inh: qHTS for Inhibitors of Inflammasome Signaling: IL-1-beta AlphaLISA Primary Screen | THP-1 LPS/ATP IL-1B secretion, AlphaLISA, 16 h; stronger effect = lower value | activity change, % at 57.5 µM | 360,000 compounds, 4.7% hits; in the data active = activity change below about -50%; inconclusive = mostly about -30% to -49%
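THP-1 cells pretreated 1 hr with compounds (up to 57.5 uM final), then stimulated with LPS (250 ng/mL final) plus ATP (1.25 mM final); secreted IL-1B measured by AlphaLISA after 16 hr, decreased signal indicating inhibition.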
* hit, by the source's call; i = inactive; u = inconclusive; x = not tested or not shown; [ ] = remark or other dose. This is one part of a sample in which hits are shown more often than they occur. Unless noted, calls follow the shape of the dose curve; as a rule, active = well fitted curve in the direction sought with a large enough effect; inconclusive = small, poorly fitted or top-dose-only effect, or another doubt; inactive = no such curve, though single readings can be large; an effect the other way counts as inactive or inconclusive. Unless noted, % is scaled to controls: 0 for no effect and ±100 for the full control effect.

SMILES	HT1080 IDH1KD tx	DT40 TDP1 no CPT	ALOX12 inh	DT40 TDP1 CPT	HT1080-NT tox	IL1B secr inh
c1ccc(Nc2nc3ccccc3[nH]2)nc1	-8.7%	u	16.6%	u	0.5%	-80.5*
Nc1cc(S(=O)(=O)N2CCCCC2)ccc1Oc1ccccc1	u	10.3µM*	-5.4%	u	-1.9%	3.7
CN(C)C(=O)c1ccc(S(=O)(=O)NCc2ccc(Cl)cc2)s1	x	u	-11.5%	u	x	x
COc1ccc(-c2nc(CSCC(=O)N3CCN(Cc4ccc5c(c4)OCO5)CC3)c(C)o2)cc1	x	x	-23.7%	x	x	x
Cc1ccc(C)c(N2N=C(C(=O)Nc3ccccc3N3CCCC3)CCC2=O)c1	u	20.6µM*	-0.9%	u	u	i
CCc1ccc(C(=O)Nn2cnc3ccccc3c2=O)cc1	21.2%	-20.7%	0.0%	4.9%	18.3%	-14.8
COC(=O)c1ccccc1NC1=C/C(=N\S(=O)(=O)c2cccs2)c2ccccc2C1=O	6.31µM*	5.8µM*	-1.1%	3.26µM*	20.6µM*	-92.1*
COC(=O)[C@@]1(Cc2ccc(OC)cc2)[C@@H]2[C@@H](CC(=O)[C@H]2CC(=O)C(=O)N(C)C)CN1C(=O)c1ccccc1	-0.5%	u	0.6%	23.1µM*	1.1%	-21.2
CCOc1ccc(CNC(=O)C2CCN(c3nnc(C)c4c(C)n(-c5ccc(C)cc5)nc34)CC2)cc1	0.0%	23.1µM*	-14.9%	8.2µM*	-7.9%	-98.7*
Cc1nn(CC(=O)N(C(C)C)C(C)C)c(C)c1S(=O)(=O)NC(C)(C)C	x	x	4.6%	x	x	x
Cc1ccc(C(=O)/C=C/c2cccc3ccccc23)o1	x	x	15.8µM*	x	x	x
CCCc1nc(-c2cc3ccc(C)cc3[nH]c2=O)no1	4.8%	-6.4%	0.0%	-26.5%	1.5%	-3.6
CC(=O)N1c2ccc(S(=O)(=O)NCc3ccccc3Cl)cc2CC1C (stereo not drawn)	-2.4%	7.31µM*	1.9%	u	-0.3%	19.1
CCc1ccc2nc(N(CCN(CC)CC)C(=O)c3ccco3)sc2c1	x	u	u	20.6µM*	x	x
CC(=O)Nc1ccc(Oc2nc(C(F)(F)F)nc3ccccc23)cc1	5.5%	-13.0%	1.3%	1.2%	13.1%	13.7
CCn1c(=O)c2cc(C(=O)N3CCN(c4cccc(Cl)c4)CC3)sc2c2ccccc21	x	23.1µM*	0.0%	14.6µM*	x	x
COc1ccccc1CNC(=O)c1c(-c2ccccc2)nn(-c2ccccc2)c1C	4.7%	14.6µM*	0.0%	u	-6.0%	u
COc1ccc2c(c1)OC[C@H]1[C@H]2N2C(=O)c3cc(Br)ccc3NC(=O)[C@@]2(C)[C@H]1c1ccccc1	-2.3%	u	x	-5.7%	5.1%	-12.8
CCC(Sc1nnc(C)c(=O)[nH]1)C(=O)Nc1cccc2ccccc12 (stereo not drawn)	-1.4%	u	u	-6.5%	-0.6%	10.9
CCCCC(=O)Nc1ccc(S(=O)(=O)N2CCCCC2c2cccnc2)cc1 (stereo not drawn)	-10.3%	13µM*	0.0%	18.4µM*	-0.9%	0.0
Cc1cccc(-n2ccnc2SC2CCCCC2=O)c1C (stereo not drawn)	x	x	-18.2%	x	x	x
CCCS(=O)(=O)N1CCC(Cn2c(C)cnc2C2CC2)CC1	x	x	11.0%	x	x	x
Cc1cccc(N(C)C(CNS(=O)(=O)c2ccccc2)c2ccccc2)c1 (stereo not drawn)	x	u	-16.1%	16.4µM*	x	x
CCCC(=O)NC(c1ccccc1)c1ccc2cccnc2c1O (stereo not drawn)	u	1.46µM*	-22.2%	3.66µM*	-23.4%	176.2
Cc1cccc(C2CC(=O)c3cnn(-c4nc5ccccc5[nH]4)c3C2)c1 (stereo not drawn)	x	x	23.5%	x	x	x
SMILES	HT1080 IDH1KD tx	DT40 TDP1 no CPT	ALOX12 inh	DT40 TDP1 CPT	HT1080-NT tox	IL1B secr inh
Cc1c(S(=O)(=O)c2ccc(Br)cc2)nnn1-c1ccc(Br)cc1	x	x	-3.1%	x	x	x
N=c1n(CCN2CCCCC2)c2ccccc2n1CC(=O)c1cccs1	u	20.6µM*	1.5%	18.4µM*	u	-76.4*
CNC(=O)c1noc([C@@H]2CC(F)(F)CN2C2CCOCC2)n1	x	x	43.0%	x	x	x
C[C@@H]1[C@@H](Sc2ccccc2)CC(=O)O[C@@H]1c1ccc(-c2ccccc2)cc1	u	7.31µM*	-8.7%	8.2µM*	u	-101.7*
COC(=O)c1cn(N(C)c2ncc(C(F)(F)F)cc2Cl)c(=O)c2ccccc12	-14.7%	u	9.2%	u	1.5%	28.7
N#CCCN(Cc1ccccc1)C(C(=O)NC1CCCCC1)C1CC1 (stereo not drawn)	-0.3%	14.6µM*	34.5%	16.4µM*	13.0%	8.1
OC[C@@H]1[C@@H](c2ccccc2)C(c2ccccc2)=NN1c1ccccc1	-0.9%	16.4µM*	u	u	4.4%	6.6
O=S(=O)(/N=C(/Nc1cccc2ccccc12)c1ccccc1)c1cccs1	-1.5%	u	169.0%	-37.3%	-5.8%	4.4
COc1ccc(-c2noc(N3CCCC(C(=O)Nc4cc(F)ccc4F)C3)n2)cc1 (stereo not drawn)	1.5%	18.4µM*	11.9%	u	-0.6%	-0.1
O=C(Nc1cccc(C(=O)NC2CCCC2)c1)c1ccccc1	-11.0%	u	143.1%	u	-4.7%	u
COC(=O)CNC(=O)/C=C/c1cc(Br)ccc1OC	12.1%	-21.2%	0.0%	-15.7%	12.5%	-6.9
O=C(NCc1ccc(F)cc1)c1cc(C2CCCN(C(=O)c3ccc4ccccc4c3)C2)on1 (stereo not drawn)	-18.7%	16.4µM*	u	16.4µM*	-9.3%	-17.0
CC(=O)c1cccc(-c2ccnc3c2CC(C(=O)NC(C)C)O3)c1 (stereo not drawn)	9.1%	6.7%	-0.5%	9.2%	0.3%	43.4
CCN1CCCC1CNCC(O)COc1ccc(C(C)(C)C)cc1C (stereo not drawn)	u	5.8µM*	-19.8%	6.51µM*	-27.6%	u
COc1ccc2nc(C)cc(Nc3ccc(C(=O)O)cc3)c2c1	10.2%	-0.8%	-10.2%	10.1%	6.1%	1.5
